CIT2-GFP yeast: modulators of TOR pathway CIT2-GFP in S. cerevisiae | GFP response vs DMSO, % at 10 µM | 320,000 compounds, 0.065% hits | S. cerevisiae CIT2-GFP strain, flow cytometry, 3 h; 100 means same as DMSO wells | AID 2029;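 active = GFP response relative to DMSO above a set limit, near the screen mean plus 3 SD, cut at about 150% in these data; inconclusive = Fewer than 70 cells measured for a yeast strain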;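 also: ratio of well median GFP fluorescence to mean of DMSO wells on the plate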
RPL19A-GFP yeast: yeast TOR pathway RPL19A-GFP modulation. S. cerevisiae RPL19A-GFP strain, flow cytometry, 3 h; stronger effect = lower value. AID 2025. 330,000 compounds, 0.3% hits. percent response vs DMSO, % at 10 µM;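 active = percent response vs DMSO below 50%; inconclusive = fewer than 70 events counted for the yeast strain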;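 also: median channel GFP fluorescence of the barcoded RPL19A-GFP strain; lower means less RPL19A-GFP as with rapamycin TOR inhibition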
Efflux pump mplx: inhibitors of Candida antifungal efflux pumps expressed in yeast; 330,000 compounds, 0.44% hits; S. cerevisiae Candida pump triplex, Nile Red efflux; inhibition, % at 10 µM;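 active = plate passing quality check with inhibition over a set limit, or well fluorescence over plate mean plus 4 SD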;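 also: Nile Red retained in pooled yeast measured as flow cytometry median fluorescence; higher means more Nile Red kept so more efflux inhibition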
LAP4-GFP MLPCN: yeast TOR pathway LAP4-GFP modulation. S. cerevisiae LAP4-GFP multiplex, flow cytometry GFP, 3 h; median GFP as percent of DMSO wells. 320,000 compounds, 0.34% hits. GFP response vs DMSO, % at 10 µM;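 active = GFP response vs DMSO above a set limit, about the screen mean plus 3 SD, cut at about 150% in these data; inconclusive = under 70 cell events counted for the yeast strain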
MEP2-GFP yeast: yeast TOR pathway MEP2-GFP modulation | S. cerevisiae MEP2-GFP strain, flow cytometry GFP, 3 h; 100% = DMSO control level | GFP response vs DMSO, % at 10 µM | 330,000 compounds, 0.51% hits | AID 2016;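 active = GFP response versus DMSO above a set limit, roughly screen mean plus 3 SD, cut at about 180% in these data; inconclusive = fewer than 70 cells counted for a yeast strain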;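 also: median GFP fluorescence of the barcode-gated MEP2-GFP cells per well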
AGP1 TOR yeast: alters AGP1-GFP fluorescence in TOR pathway yeast screen. S. cerevisiae AGP1-GFP multiplex flow cytometry, 3 h; GFP as percent of DMSO wells. GFP response vs DMSO, % at 10 µM. 320,000 compounds, 0.02% hits;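 active = GFP response relative to DMSO above a set limit, near screen average plus 3 SD, cut at about 150% in these data; inconclusive = fewer than 70 cells counted for the yeast strain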;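 also: median GFP channel fluorescence of the gated AGP1 strain per well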
Each line names hits and unclear results; the compound was inactive in the other large screens; [ ] = another dose, or the depositor's remark. Hits are enriched below; roughly 1.3% of the tested compounds scored in any of these assays.

NC(=O)c1cc2ccc(O)cc2oc1=NCc1ccccc1	CIT2-GFP yeast inconclusive, RPL19A-GFP yeast 46.6[may fluoresce violet] (no result: AGP1 TOR yeast)
O=C1/C(=C\c2ccccn2)SC(=S)N1Nc1ncc(C(F)(F)F)cc1Cl	LAP4-GFP MLPCN 152
CCOCCCNC(=O)Cn1nc(Cc2ccncc2)c2ccccc2c1=O	none
O=C(COc1ccc2ccc(=O)oc2c1)N1CCN(c2ccccc2)CC1	none
COc1ccccc1CNC(=O)[C@@H]1CCCN1S(=O)(=O)c1ccc(Cl)cc1	none
CSc1n[nH]c(=O)n1C1CCCCC1	none
O=C(O)Cn1cc(/C=C/[N+](=O)[O-])c2ccccc21	none
CC1(C)CC(=O)C(C(C2=C(O)CC(C)(C)CC2=O)c2cccs2)C(=O)C1 (stereo not given)	MEP2-GFP yeast 185.1
O=C(Nc1c(F)cccc1F)c1ccc(-n2cncn2)nc1	CIT2-GFP yeast inconclusive, MEP2-GFP yeast 233[may fluoresce violet]
O=C(NC1CCN(C(=O)Nc2ccc(F)cc2)CC1)c1cccc(F)c1	CIT2-GFP yeast inconclusive, RPL19A-GFP yeast 30[may fluoresce violet], MEP2-GFP yeast 200[may fluoresce violet], AGP1 TOR yeast inconclusive
Cc1ccc(NC(=O)c2sc3nc(C)cc(C)c3c2N)cc1	CIT2-GFP yeast inconclusive, RPL19A-GFP yeast 36[may fluoresce violet], MEP2-GFP yeast 340[may fluoresce violet], AGP1 TOR yeast inconclusive
CC(=O)N1CCN(c2cc(N3CCc4ccccc4C3)c(F)cc2[N+](=O)[O-])CC1	none
Cc1ccc(Nc2cc(C)nn2-c2nc(C)cc(=O)[nH]2)cc1	LAP4-GFP MLPCN 152
Cc1ccc(S(=O)(=O)N2CCC(C(=O)NCCCN3CCCC3=O)CC2)cc1C	none
Cc1nc(SC(C)C(=O)NC2CCCC2)c2ccccc2n1 (stereo not given)	none
N#CC1=C(N)Oc2cc(O)ccc2C1c1cccnc1 (stereo not given)	CIT2-GFP yeast inconclusive, MEP2-GFP yeast 209.8[may fluoresce violet]
COC(=O)c1cccc(-n2c(CCC(=O)O)ccc2-c2cccs2)c1	LAP4-GFP MLPCN 157
COc1cccc(CNC(=O)CN(C)S(=O)(=O)c2ccc(Br)s2)c1	none
Oc1[nH]c(N=C2N=c3ccccc3=N2)c2ccccc12	CIT2-GFP yeast inconclusive, MEP2-GFP yeast 190.5[may fluoresce violet]
Cc1ccc(S(=O)(=O)NNC(=O)c2cc3cc4ccccc4nc3s2)cc1	CIT2-GFP yeast inconclusive, RPL19A-GFP yeast 44.6[may fluoresce violet], MEP2-GFP yeast 597.6[may fluoresce violet]
COc1ccc(CNC(=O)CSc2ncn[nH]2)cc1OC	none
C[C@H](NC(=O)N1CCn2c1nc1ccccc12)C(=O)NCc1ccc(F)cc1	none
COc1ccc2cc1Oc1ccc(cc1)CC1c3c(cc(OC)c4c3Oc3cc5c(cc3O4)CCNC5C2)CCN1C (stereo not given)	none
CN1CCN(/N=C/c2c3ccccc3c(Cl)c3ccccc23)CC1	LAP4-GFP MLPCN 163
CC(=O)c1ccc(-n2c(CCC(=O)O)ccc2-c2cccs2)cc1	none
O=C(OCC(=O)c1ccc(Cl)s1)c1cncc(Br)c1	none
CCOc1cc2c(cc1/C=C/C(=O)O)OC(C)C2 (stereo not given)	CIT2-GFP yeast inconclusive, MEP2-GFP yeast 606.8[may fluoresce violet]
CCC(=O)OC1(C)C(=O)C=C2C=C(CCCC(=O)OC)OC=C2C1=O (stereo not given)	none
CC(C)CC1NC(=O)c2ccccc2-n2c1nc1ccccc1c2=O (stereo not given)	none
COc1cccc(-c2sc3ccccc3c2-c2ccc(OCCN3CCCC3)cc2)c1	none
O=C(c1[nH]nc2c1CCc1ccccc1-2)N1CCN(Cc2ccc3c(c2)OCO3)CC1	none
CCOC(=O)c1[nH]cnc1C(=O)Nc1ccc([N+](=O)[O-])cc1	CIT2-GFP yeast inconclusive, RPL19A-GFP yeast 32.7[may fluoresce violet], MEP2-GFP yeast 761.2[may fluoresce violet], AGP1 TOR yeast inconclusive
Fc1ccc(Oc2cnns2)cc1	none
COc1ccc(/C=C(\NC(=O)c2ccco2)C(=O)NCc2ccco2)cc1	none
COC(=O)N1C(=O)[C@](c2ccccc2)(C2CCCC2)N1C(=O)OC	none
O=[N+]([O-])c1cc([N+](=O)[O-])c2cc3ccccc3nc2c1	LAP4-GFP MLPCN 189.3
Clc1ccc(CSc2nnc(-c3ccncc3)o2)cc1	CIT2-GFP yeast inconclusive, MEP2-GFP yeast 179[may fluoresce violet]
N#CCCn1cc(CNC2CCC(O)CC2)c2ccccc21 (stereo not given)	CIT2-GFP yeast inconclusive, RPL19A-GFP yeast 45.6[may fluoresce violet], MEP2-GFP yeast 244.8[may fluoresce violet], AGP1 TOR yeast inconclusive
Cn1ccnc1SCC(=O)Nc1ccc2nc(SCC(=O)NC3CC3)sc2c1	CIT2-GFP yeast inconclusive, MEP2-GFP yeast 280[may fluoresce violet], AGP1 TOR yeast inconclusive (no result: RPL19A-GFP yeast)
O=[N+]([O-])/C=C/c1cn(Cc2ccccc2)c2ccccc12	LAP4-GFP MLPCN 178
O=C(O)c1ccccc1C(=O)NC1CCCCNC1=O (stereo not given)	none
COc1ccccc1C(C)NC(=O)CN(C)CC(=O)Nc1c(C)cccc1C (stereo not given)	none
Cc1cccc(N2CCN(C(=O)COc3ccc4ccc(=O)oc4c3)CC2)c1C	CIT2-GFP yeast inconclusive, RPL19A-GFP yeast 41.8[may fluoresce violet]
COc1ccc(CNC(=O)CSc2nnc3c(n2)[nH]c2ccccc23)cc1	none
CC(=O)Nc1ccc(NC(=O)CSc2nnnn2-c2ccc(F)cc2)cc1	CIT2-GFP yeast inconclusive, MEP2-GFP yeast 194[may fluoresce violet]
O=C(NCc1nnc(SCC(=O)N2CCCC2)o1)c1cccc(C(F)(F)F)c1	none
COc1ccc(OC)c(N=c2ssnc2Cl)c1	none
Cc1cc(O)ccc1C1(c2ccc(O)cc2C)OC(=O)c2ccccc21	none
CCC(=O)N1c2ccc(S(=O)(=O)CCC(=O)Nc3nccs3)cc2CC1C (stereo not given)	CIT2-GFP yeast inconclusive, RPL19A-GFP yeast 28.7[may fluoresce violet], LAP4-GFP MLPCN inconclusive, MEP2-GFP yeast inconclusive, AGP1 TOR yeast inconclusive
O=C(COC(=O)[C@@H]1CCCN1S(=O)(=O)c1ccccc1F)NCc1ccc2c(c1)OCO2	none
CCc1cc2c(=O)n(CCC(C)C)c(=S)[nH]c2s1	none
Nc1cc(N)nc(SCC(=O)N2CCc3ccccc32)n1	MEP2-GFP yeast 175 (no result: AGP1 TOR yeast)
CCCOc1ccc(-c2c(C(=O)N/N=C/C3CCCCC3)nnn2-c2nonc2N)cc1	CIT2-GFP yeast inconclusive, RPL19A-GFP yeast 27[may fluoresce violet], AGP1 TOR yeast inconclusive
CCC(C)N(C(=O)Cn1nnc(-c2ccc(Cl)cc2)n1)C1CCS(=O)(=O)C1 (stereo not given)	none
COc1ccc2c(c1)C(=O)N1[C@H]3c4cc(Br)ccc4OC[C@@H]3[C@H](c3ccccc3)[C@]1(C)C(=O)N2	none
